# Structures can show the parent of a compound that is named as a salt.
# What was measured:
# Settings in all cases: 10 µM; exposure time 6 h
# [1] = test system: Danio rerio larvae (5 dpf); assay: difference in excitability vs DMSO (percentage points); higher = more excitable than DMSO
# Outline: (§1)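 Wild-type 5 dpf zebrafish larvae in 96-well plates were given 100 µL egg water containing library compound at 10 µM final for 6 h. After 3 h of exposure, plates at 28.5 ℃ were photographed every 6 s during a 3-h programme of moving lines and 100 ms, 400Hz tones. Z-LaP Tracker (a DeepLabCut model) quantified each behaviour, averaged over 48 larvae per compound. Values are the compound mean minus the DMSO-vehicle control, in percentage points.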
# [2] = test system: Danio rerio larvae (5 dpf); assay: difference in startle response vs DMSO (percentage points); higher = stronger startle than DMSO
# Outline: as §1
# [3] = test system: Danio rerio larvae (5 dpf); assay: difference in activity during first hour vs DMSO (percentage points); higher = more activity than DMSO
# Outline: as §1
# [4] = test system: Danio rerio larvae (5 dpf); assay: difference in habituation to acoustic stimuli vs DMSO (percentage points); higher = more habituation than DMSO
# Outline: as §1
# [5] = test system: Danio rerio larvae (5 dpf); assay: difference in combined optomotor response to red, green and blue moving lines vs DMSO (percentage points); higher = stronger optomotor response than DMSO
# Outline: as §1
Compound,difference in excitability [1],difference in startle response [2],difference in activity during first hour [3],difference in habituation to acoustic stimuli [4],difference [5]
Cc1ncc([N+](=O)[O-])n1CCO [Metronidazole],5.42,1.25,-3.64,-2.4,7.32
CC[C@@H](CO)NCCN[C@@H](CC)CO [Ethambutol (hydrochloride)],2.65,1.19,7,4.16,-3.67
CNCC[C@@H](Oc1ccccc1C)c1ccccc1 [Atomoxetine (hydrochloride)],21.7,-9.34,-21.4,-3.36,-0.351
O=c1[nH]c2ccccc2n1CCN1CCN(c2cccc(C(F)(F)F)c2)CC1 [Flibanserin],17.7,11.6,9.81,-4.3,-0.569
CO/N=C(\C(=O)N[C@@H]1C(=O)N2C(C(=O)O)=C(COC(N)=O)CS[C@H]12)c1ccco1 [Cefuroxime (sodium salt)],21.1,5.54,-6.92,2.43,10.9
CCOC(=O)C1=C(COCCN)NC(C)=C(C(=O)OC)C1c1ccccc1Cl (stereo not given) [Amlodipine],4.37,-5.58,1.69,0.668,7.23
CC(=O)Nc1cccc(-n2c(=O)n(C3CC3)c(=O)c3c(Nc4ccc(I)cc4F)n(C)c(=O)c(C)c32)c1 [Trametinib],9.81,0.301,6.06,2.09,6.51
O=C1NC(c2ccccc2)(c2ccccc2)C(=O)N1COP(=O)(O)O [Fosphenytoin (sodium salt)],1.33,6.03,-3.5,3.61,0.0516
CC(=O)Oc1c(C)cc(OCC(O)CNC(C)C)c(C)c1C (stereo not given) [Metipranolol (hydrochloride)],1.28,4.21,-3.92,5.42,0.513
C[C@]12C=CC(=O)N[C@@H]1CC[C@@H]1[C@@H]2CC[C@]2(C)[C@@H](C(=O)Nc3cc(C(F)(F)F)ccc3C(F)(F)F)CC[C@@H]12 [Dutasteride],18.8,-0.713,22.4,-8.39,-3.79
OC[C@@H](O)[C@@H](O)[C@H](O)[C@H](O)CO [D-Mannitol],1.16,-0.914,5.26,3.53,4.85
Nc1ccc(S(N)(=O)=O)cc1 [Sulfanilamide],11.8,-3.25,6.97,-1.65,3.13
C[C@](N)(Cc1ccc(O)c(O)c1)C(=O)O [L-(-)-α-Methyldopa],2.76,-2.74,3.45,-1.83,6
COc1ccccc1Oc1c(NS(=O)(=O)c2ccc(C(C)(C)C)cc2)nc(-c2ncccn2)nc1OCCO [Bosentan],11.1,-7.54,2.38,2.24,-0.979
CC(C)C[C@H](NC(=O)CNC(=O)c1cc(Cl)ccc1Cl)B1OC(=O)C(CC(=O)O)(CC(=O)O)O1,-1.67,1.83,2.45,4.21,5.88
CC1COc2c(N3CCN(C)CC3)c(F)cc3c(=O)c(C(=O)O)cn1c23 (stereo not given) [Ofloxacin],5.76,3.75,9.1,-0.318,1.41
Clc1ccc(C(c2ccccc2Cl)C(Cl)Cl)cc1 (stereo not given) [Mitotane],5.19,-9.33,60.8,-11.8,-15.4
Cn1c(=O)c2[nH]cnc2n(C)c1=O [Oxtriphylline],-4.32,6.97,-0.101,1.02,-3.12
C[C@@H]1C[C@H]2[C@@H]3CCC4=CC(=O)C=C[C@]4(C)[C@@]3(F)[C@@H](O)C[C@]2(C)[C@@]1(O)C(=O)CO [Dexamethasone],-4.56,-3.99,-6.96,0.952,3.79
CNCCC(Oc1ccc(C(F)(F)F)cc1)c1ccccc1 (stereo not given) [Fluoxetine (hydrochloride)],2.79,-8.12,-19.3,-5.89,-6.12

Compound,difference in excitability [1],difference in startle response [2],difference in activity during first hour [3],difference in habituation to acoustic stimuli [4],difference [5]
COC(=O)N[C@H](C(=O)N1CCC[C@H]1c1nc(-c2ccc3c(c2)O[C@@H](c2ccccc2)n2c-3cc3cc(-c4c[nH]c([C@@H]5CCCN5C(=O)[C@@H](NC(=O)OC)C(C)C)n4)ccc32)c[nH]1)C(C)C [Elbasvir],9.31,-11.8,0.959,5.9,1.3
CC[C@@H]([C@H](C)O)n1ncn(-c2ccc(N3CCN(c4ccc(OC[C@@H]5CO[C@@](Cn6cncn6)(c6ccc(F)cc6F)C5)cc4)CC3)cc2)c1=O [Posaconazole],9.26,-3.5,4.34,-1.56,5.63
C=C[C@]1(C)C[C@@H](OC(=O)CS[C@@H]2C[C@H]3CC[C@@H](C2)N3C)[C@]2(C)[C@H](C)CC[C@]3(CCC(=O)[C@H]32)[C@@H](C)[C@@H]1O [Retapamulin],25.1,5.21,-2.58,1.86,5.67
C[C@@H]1C[C@H]2[C@@H]3CCC4=CC(=O)C=C[C@]4(C)[C@@]3(Cl)[C@@H](O)C[C@]2(C)[C@@]1(OC(=O)c1ccco1)C(=O)CCl [Mometasone Furoate],11.9,0.167,1.33,0.89,3.46
CCCN(CCC)CCc1cccc2c1CC(=O)N2 [Ropinirole (hydrochloride)],31.3,-0.638,-13.7,-1.82,-4.31
C[C@]12C=CC(=O)C=C1CC[C@@H]1[C@@H]2C(=O)C[C@@]2(C)[C@H]1CC[C@]2(O)C(=O)CO [Prednisone],14.1,2.97,-14.4,6.62,-4.57
C[C@]12CCC3=C4CCC(=O)C=C4CC[C@H]3[C@@H]1CC[C@@]2(O)CC#N [Dienogest],6.14,-3.1,11.2,4.78,1.22
Nc1c(CC(=O)O)cccc1C(=O)c1ccc(Br)cc1 [Bromfenac (sodium salt)],22,-1.71,7.18,-4.75,1.64
CCCCN1CCCCC1C(=O)Nc1c(C)cccc1C (stereo not given) [Bupivacaine],0.996,-2.63,13.4,2.63,6.71
COC(=O)N(C)c1c(N)nc(-c2nn(Cc3ccccc3F)c3ncccc23)nc1N [Riociguat],1.63,0.148,7.75,4.38,-2.92
CC1=C(CC(=O)O)c2cc(F)ccc2/C1=C\c1ccc([S+](C)[O-])cc1 (stereo not given) [Sulindac],6.96,0.529,10.8,0.634,-2.61
CCC[C@H](N[C@@H](C)C(=O)N1[C@H](C(=O)O)C[C@@H]2CCCC[C@@H]21)C(=O)OCC [Perindopril],1.68,3.45,15,-4.9,1.2
NC[C@@H](O)c1ccc(O)c(O)c1 [L-(-)-Norepinephrine (bitartrate hydrate)],5.69,-4.59,23,-6.22,6.76
CC(C)(C)c1nc(-c2cccc(NS(=O)(=O)c3c(F)cccc3F)c2F)c(-c2ccnc(N)n2)s1 [Dabrafenib],1.22,0.607,3.67,-5.97,-1.51
CCCCCOc1ccc(-c2ccc(-c3ccc(C(=O)N[C@H]4C[C@@H](O)[C@@H](O)NC(=O)[C@@H]5[C@@H](O)[C@@H](C)CN5C(=O)[C@H]([C@@H](C)O)NC(=O)[C@H]([C@H](O)[C@@H](O)c5ccc(O)cc5)NC(=O)[C@@H]5C[C@@H](O)CN5C(=O)[C@H]([C@@H](C)O)NC4=O)cc3)cc2)cc1 [Anidulafungin],9.87,-9.61,-17.6,-10.4,-18.1
O=C(O[C@H]1CN2CCC1CC2)N1CCc2ccccc2[C@@H]1c1ccccc1 [Solifenacin (succinate)],3.16,-8.09,25.6,-1.09,1.96
COc1ccccc1OCC(O)CO (stereo not given) [Guaifenesin],1.91,-2.97,10.9,3.83,6.79
Nc1ncn([C@@H]2O[C@H](CO)[C@@H](O)[C@H]2O)c(=O)n1 [5-Azacytidine],6.01,-4.41,-3.91,-4.6,0.0811
NCC(=O)CCC(=O)O [5-Aminolevulinic Acid (hydrochloride)],11.2,1.8,1.6,-2.9,2.93

# Source: the supplement of paper PMC10515830
